PubChem BioAssay AID720504 (National Center for Advancing Translational Sciences (NCATS), 2013)
In all, about 360,000 compounds went through this assay and about 10,000 (2.8%) were called active. About 4% were inconclusive and are not listed. Calls come from the whole dose curve; as a rule, active = well fitted inhibition curve with a large enough effect; inconclusive = small, poorly fitted or top-dose-only effect; inactive = flat fitted curve, though single readings scatter. The list comes from a sample in which actives are over-represented; it also holds similar structures and randomly drawn compounds.

Molecular target: Serine/threonine-protein kinase PLK1 (Homo sapiens) (UniProt P53350)
Sequence (P53350 whole entry, looked up, the tested form may be a part): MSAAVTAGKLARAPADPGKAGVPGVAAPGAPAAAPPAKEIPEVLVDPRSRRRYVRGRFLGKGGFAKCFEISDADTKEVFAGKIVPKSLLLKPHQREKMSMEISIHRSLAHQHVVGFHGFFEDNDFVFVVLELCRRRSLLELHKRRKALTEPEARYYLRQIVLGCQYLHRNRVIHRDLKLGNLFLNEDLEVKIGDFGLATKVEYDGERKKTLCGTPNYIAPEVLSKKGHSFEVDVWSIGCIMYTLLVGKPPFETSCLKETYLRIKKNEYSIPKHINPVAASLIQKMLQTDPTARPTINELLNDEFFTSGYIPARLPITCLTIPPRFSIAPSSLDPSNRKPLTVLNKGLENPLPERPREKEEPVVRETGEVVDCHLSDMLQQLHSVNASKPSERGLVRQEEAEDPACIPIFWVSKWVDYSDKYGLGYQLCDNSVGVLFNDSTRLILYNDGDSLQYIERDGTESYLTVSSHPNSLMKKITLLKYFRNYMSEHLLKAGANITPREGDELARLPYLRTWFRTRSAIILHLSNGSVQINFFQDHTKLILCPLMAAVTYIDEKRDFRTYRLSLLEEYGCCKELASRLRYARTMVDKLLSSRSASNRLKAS
Assay: qHTS for Inhibitors of PLK1-PDB (polo-like kinase 1 - polo-box domain): Primary Screen; note: nearly all actives have a fitted effect of over 65% in size; for max response, negative = inhibition: series mostly up to about 57 µM
Details: Plk1 PBD binding of FITC phosphopeptide, fluorescence polarization
% is set by controls: 0 for no effect and ±100 for the full control effect; potency is the fitted concentration of half-maximal effect.

Row | SMILES | max response, negative = inhibition | Potency
1 | CNS(=O)(=O)c1ccc(NC(=O)C2CC(=O)N(c3ccc(Cl)cc3)C2)cc1 (stereo not given) | – | 26.7 µM (active)
2 | Cn1nnnc1SCc1cc(=O)[nH]c2ccccc12 | -18.7% (inactive) | –
3 | CC(=O)Nc1ccc(CNc2nc(NCCN(C)C)nc3cc(-c4ccccc4)sc23)cc1 | 0.652% (inactive) | –
4 | CC(C)N=C1CCCC1C(=S)SSC(=S)C1CCCC1=NC(C)C (stereo not given) | – | 9.47 µM (active)
5 | Cc1nc2c(OCc3ccc(Cl)cc3Cl)cccn2c1N(C)CC1CC1 | -13% (inactive) | –
6 | Cc1cc(C)c2cc(C#N)c(N3CCNCC3)nc2c1 | -8.16% (inactive) | –
7 | CCOC(=O)c1c(-n2cnnn2)sc(C)c1C | – | 26.7 µM (active)
8 | Cc1cccc(OCC(=O)Nc2ccc(NC(=O)c3ccco3)c(C)c2)c1 | -7.98% (inactive) | –
9 | N#Cc1c(-c2ccccc2)nc(SCc2ccc([N+](=O)[O-])cc2)[nH]c1=O | – | 26.7 µM (active)
10 | Cc1ccc(C(=O)OCC(=O)NCc2ccc3c(c2)OCO3)s1 | -7.48% (inactive) | –
11 | CCN(CC)C(=O)c1sc2nc(-c3ccccc3)ccc2c1N | -8.25% (inactive) | –
12 | CC1C(=O)N(Cc2cn(Cc3ccco3)nn2)CCS(=O)(=O)N1Cc1ccc(-c2cccc(CO)c2)cc1 (stereo not given) | -3.83% (inactive) | –
13 | Cc1ccc(SCC(=O)N2CCN(c3ccc(F)cc3)CC2)cc1 | 4.7% (inactive) | –
14 | CC(C)(C)c1ccc(C(CC(=O)O)NS(=O)(=O)Cc2ccccc2)cc1 (stereo not given) | -2.95% (inactive) | –
15 | O=C(NCc1cccnc1)c1cc(C2CCCCN2C(=O)CCc2ccccc2)on1 (stereo not given) | -11.3% (inactive) | –
16 | C[C@@H]1CN([C@H](C)CO)C(=O)CCCn2cc(nn2)CO[C@H]1CN(C)S(=O)(=O)c1ccc(Oc2ccccc2)nc1 | -19.7% (inactive) | –
17 | O=C1CC(N2CCN(c3ccc(F)cc3)CC2)C(=O)N1c1ccccc1 (stereo not given) | -2.61% (inactive) | –
18 | O=C(COC(=O)c1cccc(Cl)c1Cl)NC1CCCCCC1 | -7.54% (inactive) | –
19 | O=S1(=O)CCN(C2CCCCCCCCCCC2)CC1 | -0.289% (inactive) | –
20 | CN(C)C(CNC(=O)c1cc(Br)c(Br)s1)c1ccco1 (stereo not given) | -5.95% (inactive) | –
21 | COC(=O)c1ccc2nc(-c3cccc(Br)c3)c(Cc3ccccc3C(F)(F)F)n2c1 | -0.95% (inactive) | –
22 | CC(=O)CSc1nc(CCc2ccccc2)c(C#N)c(=O)[nH]1 | 5.25% (inactive) | –
23 | Cc1ccc(-c2nc3c(C)cc(Br)cn3c2Cc2ccccc2)cc1 | -13.2% (inactive) | –
24 | Nc1ccc(S(=O)(=O)Nc2nccc(/C=C/c3ccc(Br)s3)n2)cc1 | – | 9.47 µM (active)
25 | CC1(c2cccc(N)c2)OCCO1 | -12.9% (inactive) | –
26 | O=C(c1ccc(CS(=O)Cc2ccccc2Cl)o1)N1CCN(c2ccccc2)CC1 (stereo not given) | -18.2% (inactive) | –
27 | N#Cc1cccc(CN2CCC(=O)N(CCO)CC2)c1 | -6.69% (inactive) | –
28 | Cc1ccc(N2CC(C(=O)Nc3ccc(S(=O)(=O)N4CCCC4)cc3)CC2=O)cc1C (stereo not given) | -12.9% (inactive) | –

Row | SMILES | max response, negative = inhibition | Potency
29 | CC(=O)N1CCN(Cc2cc(=O)oc3cc(C)ccc23)CC1 | -2.03% (inactive) | –
30 | COc1ccc(CNC(=O)C2CCN(S(=O)(=O)N3CCOCC3)CC2)cc1 | 3.12% (inactive) | –
31 | COc1ccc(-c2cc(C(=O)NC(Cc3c[nH]c4ccccc34)C(=O)O)c(C)o2)cc1OC (stereo not given) | – | 13.4 µM (active)
32 | C=CS(=O)c1sc(Cl)c(N2CCOCC2)c1[N+](=O)[O-] (stereo not given) | – | 1.34 µM (active)
33 | CCOC(=O)c1c(NC(=O)CN2C(=O)NC3(CCC(C)CC3)C2=O)sc(C)c1CC (stereo not given) | -5.1% (inactive) | –
34 | O=C(NCc1cccs1)c1ccc(Br)o1 | -4.89% (inactive) | –
35 | COc1ccc(C2C(C#N)=C(/N=C/N3CCOCC3)OC3=C2C(=O)CC(C)(C)C3)cc1OC (stereo not given) | -6.22% (inactive) | –
36 | O=C(CN1C(=O)NC2(CCc3ccccc32)C1=O)NC1CCCCC1 (stereo not given) | 2.51% (inactive) | –
37 | Cc1ccccc1N1CC(C(=O)Nc2nnc(SCCC3OCCO3)s2)CC1=O (stereo not given) | – | 21.2 µM (active)
38 | CCOC(=O)[C@]12CCCC=C1N(CCC1=CCCCC1)C(=O)[C@H](CC(=O)N1CCN(C(=O)c3ccco3)CC1)C2 | -19.8% (inactive) | –
39 | O=C(NCCCCCCCCCNC(=O)C(F)(F)F)C(F)(F)F | -1.31% (inactive) | –
40 | CCc1ccc(NC(=O)C(=O)NNC(=O)c2cccs2)cc1 | -20.4% (inactive) | –
41 | CN(C)CCOc1cccc(Br)c1 | -4.17% (inactive) | –
42 | CCCCOC(=O)Cn1c(=N)n(CCN(CC)CC)c2ccccc21 | – | 21.2 µM (active)
43 | CN(C)CCCOc1ccc(-c2ccc3nccn3c2)cn1 | -0.941% (inactive) | –
44 | CCN(C(=O)CSc1ncn[nH]1)c1cccc2ccccc12 | -2.53% (inactive) | –
45 | COC(=O)c1ccccc1SC1CC(=O)N(c2cccc(C)c2)C1=O (stereo not given) | -24.8% (inactive) | –
46 | CCc1cccc(C)c1NC(=O)COC(=O)CNC(=O)c1cccs1 | -0.37% (inactive) | –
47 | O=C1CSC(=S)N1/N=C/c1ccc(O)c([N+](=O)[O-])c1 | – | 23.8 µM (active)
48 | Cc1ccc(-c2nn(-c3ccccc3)cc2/C=C2\SC(=S)N(CCCCCC(=O)O)C2=O)o1 | 165% (inactive) | –
49 | Cn1ncc([N+](=O)[O-])c1C(=O)Nc1cc(Cl)ccc1Cl | -6.39% (inactive) | –
50 | C#CCN(C[C@H]1[C@H](OC(=O)NC2CCCC2)[C@H](OC(=O)NC2CCCC2)C[C@H]2C(=O)N(c3ccccc3)C(=O)[C@@H]12)S(=O)(=O)c1ccc(C)cc1 | -0.644% (inactive) | –
51 | Cc1ccc(C(=O)/C=C/Nc2ccc(S(=O)(=O)Nc3onc(C)c3C)cc2)cc1 | -13.9% (inactive) | –
52 | CCn1cc(S(=O)(=O)c2cccc(C)c2)c(=O)c2cc(F)c(N3CCN(C)CC3)cc21 | -10.2% (inactive) | –
53 | COc1cc(C(O)c2nc(-c3cccc(C(=O)O)c3)cs2)ccc1F (stereo not given) | 2.95% (inactive) | –
54 | Cc1ccc(C(O)c2ncc(-c3ccccc3F)[nH]2)cc1F (stereo not given) | -7.55% (inactive) | –
55 | COC(=O)[C@@]12C[C@@H](CC(=O)NCc3cccc(C(F)(F)F)c3)C(=O)N(Cc3ccco3)C1=CCC(C)(C)C2 | -2.23% (inactive) | –
